In PubChem BioAssay (NCI):
This is part of a sample that, as a whole, favours compounds with a hit. Of some 83,000 tested, about 20% had one in any assay.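 Negative percent growth values reflect cell death: -40 means 40% of the cells present at the start died, and -100 means all died.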 Values without a mark were called inactive. The source made the active and inactive calls. Rule for the calls: active = growth percent below 10; inactive = the rest.

Test system: HL-60(TB) leukemia
Test: NCI-60 one-dose screen, 48 h (100 = growth as untreated, 0 = no growth, -100 = all killed)
Conditions: 10 µM unless noted

SMILES | growth
CCn1c(C)nc([N+](=O)[O-])c1Sc1nc(N)nc2nc[nH]c12 | 50.9%
COc1ccc(/C=C/c2c(C(=O)/C=C/c3ccccc3)c(C)nc3ccccc23)cc1 | 6.07% (active)
O=C(CCCCCCN1CC(=O)N2[C@@H](c3ccccc3Cl)c3[nH]c4ccccc4c3C[C@H]2C1=O)NO | 55%
CCN1CCN(C(=O)[C@@]2(C)CC[C@]3(C)CC[C@]4(C)C(=CC(=O)[C@@H]5[C@@]6(C)CC[C@H](OC7C[C@@H](O)[C@@H](O)C(C)O7)C(C)(C)[C@@H]6CC[C@]54C)[C@@H]3C2)CC1 (stereo not given in full) | -57.2% (active)
NC(N)=N/N=C(/c1ccccc1)c1ccc(N)cc1 | 98.1%
N#Cc1c(-c2ccc(Cl)cc2)nc(NN=Cc2ccc[nH]2)nc1N1CCOCC1 | 2.28% (active)
CCNC(=O)Oc1ccc(/C(=C(\C)c2ccccc2)c2ccc(OCCN3CCCCC3)cc2)cc1 | 45.5%
CC1=C[C@H]2c3c(c(O)c(O)c4oc5ccccc5c(=O)c34)[C@H](c3cc(O)c(O)c4oc5ccccc5c(=O)c34)[C@H]2C(C)(C)C1 | -23% (active)
CN1C(=O)/C(=C\c2c(Cl)cccc2Cl)c2ccccc21 | 80.9%
COc1ccc(CNC(=O)C(=O)[C@H](Cc2ccccc2)NC(=O)c2[nH]c3ccccc3c(=O)c2C)cc1 | 110%
CCCCNc1ccc(Nc2ccccc2)cc1 | 16.5%
Cc1ccc(S(=O)(=O)OC2COCOC2C(OS(=O)(=O)c2ccc(C)cc2)C2OCOCC2OS(=O)(=O)c2ccc(C)cc2)cc1 (stereo not given) | 106%
COc1cc2cc(NCc3ccncc3)nc(C)c2cc1OC | 103%
Oc1c(CNCCNCc2cc(Cl)cc(Cc3ccccc3)c2O)cc(Cl)cc1Cc1ccccc1 | -0.262% (active)
CCCCC1(O)CCCCC1 | 99.1%
Cc1c(-c2ccccc2)[nH]c2ccccc12 | 106%
CC(C)OC(=O)c1ccc([N+](=O)[O-])cc1 | 121%
COc1cccc2c1c1nc3cc(C)c(C)cc3nc1n2CCN(C)C | 15.3%
CCOC(=O)/C(=C\c1ccc(-c2ccccc2)cc1)C(C)=O | 93.7%
CC(C)=CCc1cc(O)c(O)c2oc3cc(O)cc(O)c3c(=O)c12 | 103%

SMILES | growth
COc1ccc(C2=NN(C=O)C(c3ccc(Oc4nc5c(c(=O)n(C)c(=O)n5C)n4C)c(OC)c3)C2)cc1 (stereo not given) | 90.3%
Oc1ccc(Cc2ccc(O)c(C3CC(c4ccc(Cl)cc4)=NN3)c2)cc1C1CC(c2ccc(Cl)cc2)=NN1 (stereo not given) | -23.6% (active)
COc1ccc(Nc2nc(NCc3ccccc3)c3ccccc3n2)cc1 | 89.5%
CCCCCCCCOC(=O)CC[C@@H](C)[C@H]1CC[C@H]2[C@@H]3[C@H](OC(=O)CCN)C[C@@H]4C[C@H](OC(=O)CCN)CC[C@]4(C)[C@H]3C[C@H](OC(=O)CCN)[C@]12C | 43.7%
C=CC(=O)Nc1cccc(-c2nc(SC)nc(Nc3cccc(OC)c3)c2C#N)c1 | 42.2%
Nc1ccc2c(c1)Cc1cc(NC(=O)C(F)(F)F)ccc1-2 | 98.4%
O=c1c2ccccc2c(Br)c(Br)c2ccccc12 | 70.9%
COc1cc(C2=NN(C(C)=O)C(c3ccc(OC(C)=O)cc3OC(C)=O)O2)c(OC(C)=O)c2ccccc12 (stereo not given) | -17.9% (active)
O=C1CCCC=CC[C@H]2C=C(Cl)C(=O)C2=CC[C@H](CCCCC(F)(F)F)OC(=O)CCCC=CC[C@H]2C=C(Cl)C(=O)C2=CC[C@H](CCCCC(F)(F)F)OC(=O)CCCC=CC[C@H]2C=C(Cl)C(=O)C2=CC[C@H](CCCCC(F)(F)F)O1 | 27.6% [6.25 µM]
Cc1cccc2c1C[C@@]1(C2=O)C(c2ccc(C(C)(C)C)cc2)=NOS1=O (stereo not given in full) | 100%
COc1ccc2c(-c3ccc(F)cc3)c(C#N)c(=NC(C)=O)oc2c1 | -17.4% (active)
CC1CCC(C)(C)c2ccccc21 (stereo not given) | 109%
CC[N+](CC)=c1ccc2nc3c(cc(NCc4ccccc4)c4ccccc43)oc-2c1 | -41.2% (active)
CSc1nnc(-c2sc3nnc(-c4ccccc4)c(-c4ccccc4)c3c2O)o1 | 107%
COc1ccc(C(=O)CSc2nccc(Nc3ccc(C(=O)O)cc3)n2)cc1 | 99.5%
CC(=O)[C@@]1(O)CC[C@H]2[C@@H]3CC[C@@H]4CC(=O)CC[C@]4(C)[C@H]3[C@@H](O)C[C@@]21C | 102%
C[C@@H]1O[C@@H](O[C@@H]2C[C@H](c3ccc4c(c3O)C(=O)C3=C(C4=O)[C@@]4(O)C(=O)C[C@](C)(O)C[C@@]4(O)C=C3)O[C@H](C)[C@H]2O)C[C@H](O)[C@@H]1O | 99.5%
CCCC(=O)NNc1[nH]c(-c2cc(OC)c(OC)c(OC)c2)cc1C(=O)OCC | -11.1% (active)
C[C@@H]1CN(c2nc3c(cc2F)c(=O)c(C(=O)O)cn3C(C)(C)C)C[C@H](C)N1 | 97%
CC(C)(C)NC(=O)C(OC(=O)c1cccc(Cl)c1)c1ccc(Cl)cc1 (stereo not given) | 103%
